Structures are written as SMILES. “And” between values parts separate entries of the source, which are not always exact repeats. Identical values can stand only once. Among all 360,000 compounds or so, about 11,000 (3.1%) were called active. No stated cut-off is given here; in the data, active means activity change below about -30%; inactive means the rest. The full list was thinned out, with actives kept by preference. A structure can be active in one record and inactive in another.
On the % scale 0 is the no-effect control and ±100 the full control effect.

Chain of D(1A) dopamine receptor (Homo sapiens) (P21728 whole entry, looked up): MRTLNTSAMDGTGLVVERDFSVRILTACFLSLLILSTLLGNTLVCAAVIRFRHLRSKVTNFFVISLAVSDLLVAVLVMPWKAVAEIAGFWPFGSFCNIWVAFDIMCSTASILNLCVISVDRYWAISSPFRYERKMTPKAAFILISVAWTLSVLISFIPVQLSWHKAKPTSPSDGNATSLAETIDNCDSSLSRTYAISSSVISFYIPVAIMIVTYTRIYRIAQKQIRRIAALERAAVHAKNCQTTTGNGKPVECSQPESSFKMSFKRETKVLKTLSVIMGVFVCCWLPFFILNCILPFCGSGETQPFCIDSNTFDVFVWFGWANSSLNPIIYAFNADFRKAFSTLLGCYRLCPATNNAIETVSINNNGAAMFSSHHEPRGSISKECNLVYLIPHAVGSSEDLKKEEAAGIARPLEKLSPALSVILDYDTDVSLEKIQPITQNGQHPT

The test concerns the target D(1A) dopamine receptor (Homo sapiens) (UniProt P21728). As to the kind of experiment: Antagonist of Human D 1 Dopamine Receptor: qHTS. As to conditions: HEK293 TREx D1 cells, calcium flux, dopamine EC80; at 10 µM; stronger effect = lower value. Put shortly:
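Cells carrying a force-coupled, tetracycline-inducible human D1 receptor report calcium flux. Each well gets a 10 s baseline, compound with 180 s monitoring, then an EC80 dopamine stimulus with a second 180 s kinetic read.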
For `CCOC(=O)c1c(C)[nH]c(CCC(=O)NCCCN2CCN(c3cc(C)ccc3C)CC2)c1C`, the activity change, negative = inhibition was -11.7% (inactive). The same measure for `CCn1c2ccccc2c2nnc(N3CCN(c4cc(C)ccc4C)CC3)nc21`: -7.14% (inactive); for `CC1CCN(S(=O)(=O)c2ccc3c(c2)N(CC(=O)NCCc2ccccc2)C(=O)CO3)CC1`: 1.55% (inactive); for `CC(C)(C)NC(=O)CSc1nnc(NC(=O)CCc2ccccc2)s1`: -22.4% (inactive). Consider `Cc1nc2ccc(C(=O)N(C)CC3CCCN(CCc4ccc(Cl)cc4)C3)cc2[nH]1` (centres undefined), for which the activity change, negative = inhibition was -13.3% (inactive). As for `Cc1ccc2cccc(OCCCOc3ccccc3CO)c2n1`, the activity change, negative = inhibition was -71.7% (active). `Cc1nn(C)cc1CNC(=O)Nc1ccc(Cl)cc1`: the activity change, negative = inhibition is 5.45% (inactive). The same measure for `CCOc1ccc(OCc2ccc(C(=O)Nc3cccc(C)n3)o2)cc1`: 1.17% (inactive); for `O=C(CN1C(=O)COc2ccc(S(=O)(=O)N3CCCCCC3)cc21)N1CCN(c2cccc(C(F)(F)F)c2)CC1`: -0.903% (inactive); for `CCCn1c(=N)n(CC(O)COc2ccccc2OC)c2ccccc21` (centres undefined): -15% (inactive). As for `Cc1ccc(CCNC(=O)c2ccc3c(c2)nc2n3CCC(C)C2)cc1` (centres undefined), the activity change, negative = inhibition was -13.4% (inactive). Turning to `COc1ccc(S(=O)(=O)N2CCCC2)c(C)c1C`, the activity change, negative = inhibition was -24.6% (inactive). Turning to `O=C(Nc1ccc2c(c1)OCCO2)c1ccoc1`, the activity change, negative = inhibition is 15.7% (inactive). The same measure for `CCCOc1ccc(C(=O)Nc2ccc3oc(-c4cccc(Cl)c4Cl)nc3c2)cc1`: 6.25% (inactive); for `O=C(c1cc(-c2ccc(F)cc2)on1)N1CCN(c2ccc(F)cc2)CC1`: 6.41% (inactive) and -30% (active). `Cc1ccc(NC(=O)c2ccc3[nH]c(C)cc(=O)c3c2)c(C)c1`: the activity change, negative = inhibition is -2.41% (inactive). Regarding `Cc1ccc(Nc2c(-c3ccc(C)cc3)nc3cnccn23)cc1`, the activity change, negative = inhibition is 12.3% (inactive). On to `Cc1ccc(Nc2nc3ccccc3nc2-n2nc(C)cc2C)c(Cl)c1`, for which the activity change, negative = inhibition was 6.62% (inactive). With `Cc1ccc(Cl)cc1NC(=O)COC(=O)CC(C)(C)C`, the activity change, negative = inhibition was 4.47% (inactive). Next, `Fc1ccccc1Oc1ncnc2c1oc1ccccc12`: -11.6% (inactive); `CCOC(=O)c1cc2c(=O)n3ccccc3nc2n(CC2CCCO2)c1=NC(=O)c1ccc(C(C)(C)C)cc1` (centres undefined): -30.2% (active). The same measure for `CCN(CCCNC(=O)c1c(C)oc2ncn(CC(C)C)c(=O)c12)Cc1ccccc1`: 0.919% (inactive). The same measure for `O=C(CSc1ccccc1)Nc1ccc(C(=O)Nc2cccc(O)c2)cc1`: -29.1% (inactive).

Consider `COC(=O)[C@H](CC(C)C)NC(=O)N1CCCCC1C` (some centres undefined), for which the activity change, negative = inhibition was -78.1% (active). Turning to `CC(=O)c1sc(N2C(=O)c3oc4ccccc4c(=O)c3C2c2ccc(C)cc2)nc1C` (centres undefined), the activity change, negative = inhibition is 1.92% (inactive).

On to `O=C(c1ccc(Cl)cc1)c1ccc(OCC(O)CN2CCCCC2)cc1` (centres undefined), for which the activity change, negative = inhibition is -13.7% (inactive). Regarding `COc1ccc(C2=NC3(CCCCC3)N(CC(=O)Nc3ccc(C(C)C)cc3)C2=O)cc1`, the activity change, negative = inhibition is -5.42% (inactive). In the case of `CC(=O)N1CCc2cc(S(=O)(=O)NC(Cc3ccccc3)C(=O)NCc3ccc(C)cc3)ccc21` (centres undefined), the activity change, negative = inhibition is 7.72% (inactive). The same measure for `Cc1ccc(CSc2nc3ccsc3c(=O)n2CCC(C)C)cc1`: 13.8% (inactive); for `COc1ccc(NS(=O)(=O)c2ccc(N3CCN(CCO)CC3)c([N+](=O)[O-])c2)cc1`: -20.8% (inactive); for `Cn1c(COc2ccccc2C(C)(C)C)nc2ccccc21`: -65.7% (active). As to `Cc1nc2ccn(Cc3cccs3)c(=O)c2cc1C(=O)NCc1ccc(Cl)cc1`, the activity change, negative = inhibition was -27.7% (inactive). In the case of `COc1ccc(Br)cc1C1CC(=O)Nc2c1c(C)nn2-c1nc(C)cc(C)n1` (centres undefined), the activity change, negative = inhibition was 5.29% (inactive). For `CCC(C(=O)OCC(=O)Nc1c(Cl)cc(Cl)cc1Cl)c1ccccc1` (centres undefined), the activity change, negative = inhibition was -5.4% (inactive). Take `COc1ccc(OCC(=O)Nc2ccc(N3CCC(C)CC3)cc2)cc1`: the activity change, negative = inhibition is -33.3% (active).

As to `COc1ccc(NC(=O)c2ccc3nc(CCc4ccccc4)oc3c2)c(OC)c1`, the activity change, negative = inhibition was 0.958% (inactive).

For the compound `CN(C)c1ccc(C(CNS(=O)(=O)c2cc(F)ccc2F)N2CCOCC2)cc1` (centres undefined), the activity change, negative = inhibition was -3.66% (inactive). Consider `O=C(Nc1ccc2c(c1)OCO2)C1CC1(Cl)Cl` (centres undefined), for which the activity change, negative = inhibition is -9.18% (inactive).

As for `CCOc1ccccc1NC(=O)Cn1nnc(C(=O)Nc2ccc(C)c(C)c2)c1N`, the activity change, negative = inhibition is 6.21% (inactive).

With `Cc1ccc2nc(C)c3c(c2c1)N(c1ccccc1)CC3`, the activity change, negative = inhibition was -47.3% (active). Next, `Oc1ccccc1-c1nc(/C=C/c2ccc(F)cc2)no1`: 3.54% (inactive); `CCCNC(=O)C1CCN(c2nc3ccc(C)cc3[nH]2)CC1`: 2.03% (inactive).

Regarding `CCN(CC)S(=O)(=O)c1ccc(C(=O)N=c2sc3cccc(OC)c3n2C)cc1`, the activity change, negative = inhibition is -7.05% (inactive). Consider `O=C(NCCCN1CCOCC1)c1ccccc1NS(=O)(=O)c1ccc(F)cc1`, for which the activity change, negative = inhibition was -51.4% (active). The same measure for `CCCN(CC1COc2ccccc2O1)C(=S)Nc1ccc(C)cc1` (centres undefined): -12.3% (inactive); for `OC(COc1ccc2c(c1)CCC2)CN1CCN(c2cccc(Cl)c2)CC1` (centres undefined): -0.524% (inactive). Next, `Cc1c(NC(=O)/C=C/C(=O)O)cccc1[N+](=O)[O-]`: -41.8% (active). Next, `Cc1cccc(NC(=O)Cn2c(=O)n(CCC(C)C)c(=O)c3cccnc32)c1`: 38.2% (inactive).

`O=C(CNC(=O)c1ccc2ccccc2c1)Nc1ncccc1O`: the activity change, negative = inhibition was -39.8% (active). Regarding `CCOc1ccc(OCC)c(NC(=O)c2c(C)nn(-c3ccccc3)c2-n2cccc2)c1`, the activity change, negative = inhibition is 7.71% (inactive). For the compound `O=C(CS(=O)(=O)c1cccc2nsnc12)N1CCN(c2cccc(Cl)c2)CC1`, the activity change, negative = inhibition was -13.7% (inactive). Take `CCOc1ccccc1NC(=O)C1CCCN(S(=O)(=O)c2cn(C)cn2)C1` (centres undefined): the activity change, negative = inhibition is -15.7% (inactive).

`CCCNC(=O)c1ccc2c(c1)ncn2-c1ccc(C)cc1C`: the activity change, negative = inhibition is -21.9% (inactive). The same measure for `CCc1cccc(NC(=O)CSc2nccn2C)c1`: 6.16% (inactive); for `COc1cc(NC(=O)c2cc([N+](=O)[O-])ccc2Br)ccc1NC(=O)c1ccco1`: -45.2% (active); for `O=[N+]([O-])c1ccccc1Nc1ccc(O)cc1`: 5.4% (inactive). For the compound `Cc1ccc(CN2CCC(CNC(=O)c3cnn(-c4ccc(C)cc4)c3C3CCN(C(=O)OC(C)(C)C)CC3)CC2)cc1`, the activity change, negative = inhibition is 1.49% (inactive). In the case of `CC(=O)c1sc(N/N=C/c2ccc(C(C)C)cc2)nc1C`, the activity change, negative = inhibition is -11% (inactive). The same measure for `N#Cc1nc(/C=C/c2ccc(F)cc2)oc1NC1CCCCC1`: -1.82% (inactive); for `COc1ccc(N2CCN(c3nc(-c4ccccc4F)nc4ccccc34)CC2)cc1`: -14.4% (inactive); for `COc1ccc2c(c1)c(N1CCCC1=O)c(C(=O)Nc1ccc(OC)c(Cl)c1)n2C`: 11.9% (inactive). As for `COc1ccccc1NC(=O)c1sc2nc(C)c(C(=O)Nc3ccc(Cl)cc3)c(-c3ccc(Br)cc3)c2c1N`, the activity change, negative = inhibition is -7.07% (inactive). `O=C(NC1CCN(Cc2ccccc2)CC1)c1cc(Br)c(Br)[nH]1`: the activity change, negative = inhibition was -71.3% (active). For `COC(=O)c1cc(S(=O)(=O)N2CCN(c3cc(Cl)ccc3C)CC2)c[nH]1`, the activity change, negative = inhibition is 5.54% (inactive). In the case of `CC(=O)Oc1ccccc1C(=O)Nc1ncc([N+](=O)[O-])s1`, the activity change, negative = inhibition was -33.9% (active). Turning to `CCOC(=O)c1cnc(-n2nc(C)cc2C)nc1NNc1cc(C)nc(-c2ccccc2)n1`, the activity change, negative = inhibition was -5.98% (inactive).

Consider `COc1cc(OC)cc(-c2nc3nc(C)c(CCC(=O)NCc4ccco4)c(C)n3n2)c1`, for which the activity change, negative = inhibition is -2.94% (inactive). With `COc1cccc(CNC(=O)Cn2ncn3c(cc4ccccc43)c2=O)c1`, the activity change, negative = inhibition was 2.91% (inactive). Next, `Cc1nc(SCc2ccc(F)cc2)c([N+](=O)[O-])[nH]1`: 8.5% (inactive). Turning to `CN(C(=O)CSc1nc2ccc(NC(=O)COc3ccccc3)cc2s1)c1ccccc1`, the activity change, negative = inhibition is -11.3% (inactive).

As to `O=C(NC(=O)c1cc(OCC(F)(F)F)ccc1OCC(F)(F)F)Nc1ccccc1`, the activity change, negative = inhibition was -35% (active). The same measure for `O=C(NCCc1ccc(Cl)cc1)c1cccc(N2CCCC2=O)c1`: -8.26% (inactive).

As to `COc1ccc(Cl)cc1NC(=O)NC(C)C(C)(C)C` (centres undefined), the activity change, negative = inhibition was -26.1% (inactive).

Consider `c1ccc(-c2ccccc2OCCN2CCCCC2)cc1`, for which the activity change, negative = inhibition was 8.41% (inactive). `O=C(O)C1CCN(c2ccc([N+](=O)[O-])cc2[N+](=O)[O-])CC1`: the activity change, negative = inhibition is -34.9% (active). Next, `COc1ccc(N(CC(=O)NCCc2ccc(Cl)cc2)S(=O)(=O)c2c(C)nn(C)c2C)cc1`: -19.7% (inactive). As to `c1cnn(-c2cc(N3CCOCC3)ncn2)c1`, the activity change, negative = inhibition is 3.42% (inactive).

As for `COc1ccc(OC)c(-c2nc(C(N)=O)c3c(n2)n(-c2ccc4c(c2)OCO4)c(=O)n3C)c1`, the activity change, negative = inhibition was -6.79% (inactive). As to `CCc1ccccc1NC(=O)CSc1nnc(-c2ccccc2)c(-c2ccccc2)n1`, the activity change, negative = inhibition is 6.16% (inactive). Consider `Cc1cccc(N(C)C(=O)CS(=O)(=O)c2cccc3nsnc23)c1`, for which the activity change, negative = inhibition was 9.37% (inactive). The same measure for `CCCCN(CC)CCCNC(=O)c1nn(C)c2c1CS(=O)(=O)c1ccccc1-2`: 4.54% (inactive); for `COc1ccc(S(=O)(=O)c2cn(C)c3cc(N4CCCCC4)c(F)cc3c2=O)cc1`: -5.11% (inactive); for `O=C(Nc1ccc2c(c1)OCO2)c1cc(-c2cccc(Cl)c2)on1`: -3.15% (inactive). In the case of `Cc1ccc(-n2nc(C)c3c(C)cc(=O)n(CC(=O)Nc4ccc(C(C)C)cc4)c32)cc1`, the activity change, negative = inhibition was 14.4% (inactive).

The values above are taken from PubChem BioAssay AID504652 (National Center for Advancing Translational Sciences (NCATS), 2011).
